IEC-6 cytotox = counter-screen for KLF5 inhibitors: cytotoxicity in IEC-6 cells | IEC-6 cytotoxicity, luminescence viability | inhibition, % at 5 µM | 290,000 tested, 0.78% active; in the data active = inhibition above about 22%;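 note: 0% = plate median of test compound wells and 100% = cytotoxic reference compound wells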
aSyn UTR inh = 5' untranslated region of α-synuclein, MLPCN primary screen; inhibition, % (tested at 7.5 µM); 300,000 tested, 0.82% active; alpha-synuclein 5'UTR reporter, inhibitor activity; in the data active = inhibition above about 60%; inconclusive = no clear call, values can overlap the other calls;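 note: H4 neuroglioblastoma cells stably carrying SNCA 5'UTR luciferase fusion; 0% = DMSO wells and 100% = positive control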
SKKanGAS inh = blocks kanamycin growth of S. pyogenes SKKanGAS strain. BacTiter-Glo, 6 h. inhibition, % at 7.5 µM. 300,000 tested, 1.3% active. AID 1662;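 active = mean replicate score, as percent of positive control median, at least 50; inconclusive = mean below 50 but one replicate at or above 50; inactive = mean and every replicate below 50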;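 note: strain carries kanamycin resistance gene driven by streptokinase promoter and grows in 40 µg/ml kanamycin; loss of luminescence reflects streptokinase promoter inhibition or plain growth inhibition; 0% = median of DMSO wells and 100% = positive control at its reference dose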
CSC inhib = blocks cancer stem cells; cancer stem cell-like cells viability, luminescence; inhibition, % at 7.5 µM; 300,000 tested, 1.1% active; AID 2717; in the data active = inhibition above about 75%; inconclusive = no clear call, values can overlap the other calls; tested in HMLE shEcad cells
KLF5 inh = kruppel-like factor 5 inhibition. 290,000 tested, 0.23% active. DLD-1 KLF5 promoter-luciferase reporter, luminescence. inhibition, % at 5 µM;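 active = inhibition above a per-plate limit of that plate's mean compound inhibition plus 3 SD, cut at about 60% in these data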;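 note: 0% = DMSO wells and 100% = LY294002 at 200 µM; higher means less KLF5 promoter-driven luciferase light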
* = called active by the depositor; ? = inconclusive; . = not tested or not shown. Shown are actives, neighbours in structure and some others; about 3% of the full set was active somewhere.

SMILES	IEC-6 cytotox	aSyn UTR inh	SKKanGAS inh	CSC inhib	KLF5 inh
NNc1nc(-c2ccccc2)c2cc(Br)ccc2n1	4	22	65*	23	-15
Cc1cccc(C(=O)O/N=C/c2c(N3CCOCC3)n(C)c3ccccc23)c1	-2	72*	-1	6	-20
CCCC(=O)c1ccc(N2CCOCC2)c(F)c1	1	-97	-4	-4	-35
CCCCCn1c(N2CCC(Cc3ccccc3)CC2)nc2c1c(=O)[nH]c(=O)n2C	-7	22	93*	118*	-20
COc1ccc(OC)c(C(=O)/C=C/c2ccccc2C(F)(F)F)c1	-5	-198	15	99*	-9
O=C(CNC(=O)C1(c2ccccc2)CC1)Nc1ccc(F)c(F)c1	.	16	7	.	.
CC(C)C1C(c2ccccc2)N(C)C(c2ccccc2)CC1(O)c1ccccc1 (stereo not given)	-4	32	88*	131*	-22
Nc1ccc2nc(-c3cc(Cl)c(N)c(Cl)c3)[nH]c2c1	6	-279	63*	4	-90
CC(C)n1cnc2c(NCc3ccccc3)cc(Cc3ccc(F)cc3)cc21	.	.	.	129*	.
CCN(CC)c1ccc(/C=N/NC(=O)c2cccc(S(=O)(=O)N3CCOCC3)c2)c(O)c1	2	129*	12	110*	13
O=C(CCl)N=c1sccn1Cc1ccccc1Cl	100*	-11	7	21	-8
COc1cc(Cc2cnc(N)nc2N)cc(OC)c1OC	0	-5	51*	-8	-20
O=[N+]([O-])c1ccc(Nc2nc(NCCO)nc(N3CCCC3)n2)cc1	1	8	97*	-5	8
Cc1cccc(CN2C(=O)[C@H]3Cc4c([nH]c5ccccc45)C(C)(C)N3C2=O)c1	.	1	16	4	.
CC(Cc1c[nH]c2ccccc12)C(=O)NCc1ccco1 (stereo not given)	-4	-8	0	.	-48
CN(CC(=O)Nc1ccc(F)c(F)c1F)C(=O)CCN1C(=O)C2CCCCC2C1=O (stereo not given)	.	.	.	-6	.
Nc1cc(=O)[nH]c(SCC(=O)Nc2ccc(Oc3ccccc3)cc2)n1	-4	2	2	-6	-8
COc1cc2nc(=S)n3[nH]c(COc4ccccc4C)nc3c2cc1OC	-1	35	64*	14	-1
COc1ccc(N(C(=O)c2ccncc2)S(=O)(=O)c2ccccc2)cc1	-1	-15	1	-7	-4
COc1ccc(-c2nnc3sc(C4CCCCC4)nn23)cc1OC	-7	65*	5	2	-16
COCCCNC(=S)NNC(=S)Nc1cccc(Cl)c1	2	-53	52*	-11	-57
COc1ccc(Oc2c(Cl)cnn(-c3ccc(C)cc3)c2=O)cc1	-3	-40	0	13	-7
COc1ccc(C)cc1N(CC(=O)Nc1ccc(S(=O)(=O)N2CCCC2)cc1)S(C)(=O)=O	0	11	-5	-5	-10
COc1cc(Cl)c(NC2=CC(=O)C(=O)c3ccccc32)c(OC)c1	.	.	.	110*	.
COc1ccc(/C=C/C(=O)N[C@H](C(=O)O)C(C)C)cc1	7	30	-3	0	-23
SMILES	IEC-6 cytotox	aSyn UTR inh	SKKanGAS inh	CSC inhib	KLF5 inh
O=C(NCc1cccs1)C1CCN(S(=O)(=O)c2ccccc2F)CC1	3	-4	-3	-6	7
Cc1cc(C(=O)NNC(=O)c2cccs2)c(C)o1	.	.	.	-11	.
COc1ccc(-c2cn(Cc3ccc(C)cc3)nn2)cc1	6	-108	3	13	-110
Cc1nn(-c2ccccc2)c(C)c1/C=N/NC(=O)c1cc(C(C)(C)C)[nH]n1	0	-3	-5	3	-42
O=C1O/C(=C/c2ccccc2)c2ccccc21	-3	-25	-4	-12	-10
O=C(NC1CCCCC1)C(c1cccnc1)N(C(=O)CCl)c1ccc(F)cc1 (stereo not given)	3	-94	-8	99*	3
CCCCNc1c(-c2ccc(SC3CCCCC3)cc2)nc2ccccn12	.	-83	71*	82*	.
Cc1[nH][nH]c(=O)c1C(c1c(C)[nH][nH]c1=O)c1cn(Cc2ccc(Cl)c(Cl)c2)c2ccccc12	8	90*	69*	67	-18
O=C(O)c1ccc2c(c1)C1C=CCC1C(c1cc3c(cc1Br)OCO3)N2 (stereo not given)	8	14	16	31	-3
CC1CC(C)(C)NC(=S)N1CCC(=O)NCCc1ccc(Cl)cc1 (stereo not given)	-8	3	1	10	4
O=S(=O)(Nc1nc(-c2sccc2Cl)cs1)c1cc(Cl)ccc1Cl	-2	-11	85*	119*	19
CCn1c(CC(=O)Nc2ccc(C)cc2)nnc1SCC(=O)N1CCOCC1	-6	17	-2	-2	-16
C=CCn1c(SCc2c(C)noc2C)nc2sc3c(c2c1=O)CCCCC3	-2	65*	54*	94*	3
O=C1NN(c2ccc(Br)cc2)C(=O)/C1=C\c1ccc(O)cc1O	-3	-1	4	2	-31
O=C(CN(Cc1ccccc1Cl)C(=O)c1csnn1)NCc1ccc2c(c1)OCO2	-1	10	10	.	-42
Cc1ccc(C(NC(=O)C(C)C)c2cc([N+](=O)[O-])c3cccnc3c2O)cc1 (stereo not given)	-2	-29	89*	144*	-24
CCCCCc1cc(=O)oc2c(C(CCN3CCCCC3)c3cc(OC)c(OC)c(OC)c3)c(OC)cc(OC)c12 (stereo not given)	.	29	6	79*	.
Cc1ccc(SCCNC(=S)Nc2ccc(C)c(C)c2)cc1	-1	-8	36	30	-12
Cc1ccc(/C(=N/Nc2nc3ccccc3s2)C2=C(O)c3ccccc3C2=O)cc1	-3	-7	57*	-9	-41
COC(=O)c1ccc(-c2n[nH]c(=O)c3ccccc23)cc1	-3	3	-12	-6	-8
COC(=O)c1sc2nc(N3CCCCC3)c3c(c2c1N)CCCC3	-3	26	13	85*	2
Cc1ccc(C(=O)NC(=C(Cl)Cl)S(=O)(=O)c2ccc(C)cc2)cc1	-6	-72	9	96*	-23
C/C(CC(=O)Nc1ccccn1)=N\NC(=O)c1ccccc1O	9	71*	1	.	23
CCN(CC)c1ccc(C=Nc2cccc(S(=O)(=O)N3CCOCC3)c2)c(O)c1	.	.	.	-10	.
Cc1nc(Nc2cnc(/C=C/c3cc(C(=O)Nc4cccc(C(F)(F)F)c4)ccc3C)cn2)cc(N2CCNCC2)n1	0	81*	72*	136*	-5
COc1ccc(-c2csc(NC(=O)CSCc3c(C)noc3C)n2)c(OC)c1	.	8	29	-10	.
COc1cc(/C=C2/SC(=S)N(Cc3ccccc3)C2=O)ccc1O	10	-67	66*	100*	-20
Cc1cc(C)n(-c2nc(N(c3ccccc3)c3ccccc3)nc(-n3nc(C)cc3C)n2)n1	-5	?	108*	-15	-8

High-throughput results from PubChem BioAssay.
